Source: PubChem BioAssay
An excerpt weighted towards active compounds, which were near 2.4% of everything screened.
HepG2 tox: kills HepG2 cells in TGF-b inhibitor counter-screen. HepG2 CAGA-GFP viability, ATP luminescence, 18 h. Potency, µM (series often up to 46.1 µM), without a hit: at the top dose activity change, negative = cytotoxicity, usual class: cytotoxic. hit rate 0.76% among 410,000
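HepG2 CAGA-GFP cells (1000/well, DMEM with 1% FBS) received compound, then TGF-beta at 500 pg/mL final, and were incubated 18 hours at 37 degrees C. Viability was read by CellTiter-Glo luminescence. Media-only wells were set as complete cell-killing and DMSO as no toxicity.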
Anesthetic bind: binds horse apoferritin like a general anesthetic; P02791; apoferritin/1-aminoanthracene competitive binding, fluorescence; Potency, µM (top dose mostly 77.5 µM), inactives show top-dose activity change, negative = displacement, actives largely listed as inhibitors; hit rate 0.074% among 350,000; AID 485281; further: on the % scale 0 is the no-effect control and ±100 the full control effect; nearly all actives have a fitted effect of over 20% in size
Target sequence (P02791 2-175 limits assumed): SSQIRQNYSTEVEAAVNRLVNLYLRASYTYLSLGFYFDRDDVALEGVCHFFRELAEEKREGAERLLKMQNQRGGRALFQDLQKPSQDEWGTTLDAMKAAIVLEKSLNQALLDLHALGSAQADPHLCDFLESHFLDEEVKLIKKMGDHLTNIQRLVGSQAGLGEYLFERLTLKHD
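Read-out: endpoint 1-AMA fluorescence, excitation 380 nm and emission 535 nm, after compounds sit 10 min at room temperature with 10 uM horse-spleen apoferritin in 50% saturated 1-AMA/PBS. Values come from four-parameter Hill fits.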
S2 tox: reduces viability in counter-screen for ATXN expression inhibitors; hit rate 0.49% among 400,000; Potency, µM (doses to about 56.7 µM), hits mostly cytotoxic; S2 cells (HEK-293 line with an ATXN2-luciferase reporter) viability, CellTiter-Fluor protease fluorescence, 24 h; further: nearly all actives have a fitted effect of over 40% in size
TGFb SMAD3 inh: blocks TGF-b signaling; Potency, µM (titrated, usually from 46.1 µM), inactives show at the top dose activity, negative = inhibition, actives largely listed as inhibitors; hit rate 1.2% among 410,000; HepG2 CAGA-GFP TGF-b/SMAD3 reporter, GFP fluorescence, 18 h; TGF-beta stimulated, 500 pg/mL final; further: on the % scale 0 is the no-effect control and ±100 the full control effect; nearly all actives have a fitted effect of over 65% in size
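Inhibition was scored as loss of TGF-beta-induced (500 pg/mL final, 18 hours, 37 degrees C) GFP in HEPG2 cells carrying a CAGA-GFP reporter, in DMEM with 1% FBS. Well GFP was summed per cell; Activity was normalised to unstimulated and stimulated DMSO wells, then concentration-response fitting.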
ATXN2 expr inh: ATXN2 expression inhibition; HEK-293 ATXN2-luciferase reporter, luminescence, 24 h; Potency, µM (highest dose often 57 µM), for inactives: at the highest dose activity change, negative = inhibition, actives largely listed as inhibitors; hit rate 0.72% among 360,000; AID 1745845; further: on the % scale 0 is the no-effect control and ±100 the full control effect; nearly all actives have a fitted effect of over 55% in size
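qHTS (up to 57 uM final) was run with 24 h compound exposure of reporter cells at 37 °C. Each well was multiplexed: SteadyGlo luminescence measured ATXN2-luciferase expression after a fluorogenic Gly-Phe-AFC viability readout (25 uM final).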
* hit, by the source's call; i = inactive; ? = inconclusive; . = no result given; [ ] = remark or other dose. The call rests on the fitted dose curve; in most records, active means well fitted curve in the direction sought with a large enough effect; inconclusive means small, poorly fitted or top-dose-only effect, or another doubt; inactive means no such curve, though single readings can be large; an effect the other way counts as inactive or inconclusive. Potency means the concentration at half of the fitted maximal effect.

SMILES	HepG2 tox	Anesthetic bind	S2 tox	TGFb SMAD3 inh	ATXN2 expr inh
CCN1CCN(c2ccc(NC(=O)c3ccc([N+](=O)[O-])o3)cc2Cl)CC1	-6%	-15%	?	?	-11%
CCC(CC)C(=O)OCC(=O)NC12CC3CC(CC(C3)C1)C2	-8%	6.3µM*	i	-4%	8%
CC1CCc2c(sc(NC(=O)CSc3ncn[nH]3)c2C#N)C1 (stereo not given)	-36%	-12%	i	-4%	0.34µM*
COc1ccc(CCNC(=O)NCCc2c[nH]c3ccccc23)cc1OC	-14%	-6%	i	3%	-19%
COC(=O)/C=C1\NC(=O)C(C)S1 (stereo not given)	-24%	2%	?	0.56µM*	-38%
COc1cc(-c2cnc3ccccc3c2)cc2c1OCCN(C(=O)CCC(=O)c1ccc(F)cc1)C2	.	.	i	.	.
Cc1[nH]nc2c1C(c1ccc(-c3ccc(Cl)cc3)o1)C(C#N)=C(N)O2 (stereo not given)	-84%	8%	?	?	4%
COC1=C(Br)C(=O)c2ncccc2C1=O	-52%	.	24µM*	?	15µM*
Nc1ncnc2c1ncn2C1O[C@H](CO)[C@@H](O)[C@@H]1O (stereo not given in full)	26%	.	i	3%	-8%
Cc1cc(O)c(C)c(O)c1C(=O)O	.	-5%	.	.	.
COc1ccccc1CNC(=O)CN(c1ccc(C)cc1)S(=O)(=O)c1c(C)noc1C	-6%	-8%	?	7%	-14%
CCCc1cc(-c2n[nH]c(C)c2-c2ccc(C(=O)OCC)o2)c(O)cc1O	-50%	?	?	14µM*	?
CC(C)CC(N)c1csc(NC(=O)Nc2ccccc2C(C)(C)C)n1 (stereo not given)	-100%	.	i	14µM*	?
CCCCNc1cc(NC2CCCCC2)c2c3c(onc13)-c1ccccc1C2=O	-1%	52%	i	-15%	0%
CCOc1ccccc1C1CC(=O)NC(C)=C1C(=O)OCc1ccc(C)cc1 (stereo not given)	-52%	2%	i	?	2%
CCN1CNC(=S)N(CCc2ccccc2)C1	-1%	-8%	i	7%	-12%
O=C(NCc1ccco1)/C(=C/c1ccccc1F)NC(=O)c1ccccc1	3%	4%	i	4%	3%
CCOC(=O)c1sc(NC(=O)c2sccc2C)cc1C	14µM*	-3%	i	2%	90%
COc1ccc(NC(=O)Cn2c(SCc3ccc(F)cc3)nc3cccnc32)cc1OC	-34%	-22%	.	?	.
O=C(Cn1nc2ccccc2n1)N/N=C/c1cc([N+](=O)[O-])ccc1O	-36%	-8%	?	0%	20µM*
O=C(/C=C/c1cccc([N+](=O)[O-])c1)NCCSCc1ccccc1Cl	-30%	?	i	-8%	2%
Cc1ccc(NC(=S)N(CCCN2CCCC2)Cc2cccn2Cc2ccc(Cl)cc2)cc1C	11µM*	-9%	i	18µM*	-25%
S=C(NCCC(c1ccccc1)c1ccccc1)Nc1ccc(Cl)cc1	-50%	46%	?	20µM*	?
N#Cc1c(Cl)nsc1NC(=O)c1ccccc1	-41%	-7%	i	3.5µM*	0%
N#CC(C#N)=NNc1ccc2cn[nH]c2c1	-28%	.	16µM*	?	?
SMILES	HepG2 tox	Anesthetic bind	S2 tox	TGFb SMAD3 inh	ATXN2 expr inh
Nc1nc(N)c2cc(S(=O)(=O)c3cccc(C(F)(F)F)c3)ccc2n1	1.3µM*	.	i	-19%	.
CCC(C)N(CCNC(=O)c1ccc2c(c1)NC(=O)c1ccccc1S2)C1CCCCC1 (stereo not given)	11µM*	?	?	?	?
O=C(CCNC(=O)Cn1cnc2ccccc2c1=O)NCC1CCCO1 (stereo not given)	0%	-3%	.	-12%	0%
CN(C)CCNC(=O)c1ccc2c(c1)N(Cc1c(F)cccc1Cl)C(=O)c1ccccc1S2	-67%	-7%	i	?	22µM*
COc1ccc(CCNC(=O)c2ccc(-c3ccc([N+](=O)[O-])cc3)o2)cc1OC	-31%	-2%	i	?	-14%
O=C1[C@H]2[C@@H](c3ccc(F)cc3)N3C(=O)N(c4cccc(F)c4)C(=O)[C@@]3(Cc3ccc(Cl)cc3)[C@H]2C(=O)N1C1CCCCC1	1%	.	i	3%	10%
NC(c1ccccc1)c1csc(NC(=O)Nc2cccc(Cl)c2)n1 (stereo not given)	-99%	.	?	?	?
Cc1ccc2nc(-c3ccc(SCC(=O)Nc4nnc(C)s4)nc3)[nH]c2c1	13µM*	7%	.	11µM*	?
Cc1nonc1OC(C)CNc1ccc([N+](=O)[O-])cc1 (stereo not given)	-8%	32µM*	i	-7%	?
Cc1cc(/C=N/n2cnnc2)c(C)n1-c1ccc(OCc2ccccc2F)cc1	13µM*	?	i	11µM*	?
NCCCn1c(C(=O)c2cc(Cl)c(N)c(Cl)c2)c2ccc(C(F)(F)F)cc2[n+]1[O-]	-54%	.	?	-38%	-30%
CCCCC(CC)CCC(CC(C)C)OS(=O)(=O)O (stereo not given)	.	.	i	.	.
Cc1cc(N2CCN(c3ccc([N+](=O)[O-])c4cccnc34)CC2)c2ccccc2n1	3.2µM*	-12%	?	?	?
CC(C)C[C@H](NC(=O)[C@H](CO)NC(=O)[C@@H]1CCCN1C(=O)[C@H](Cc1ccc(O)cc1)NC(=O)[C@H](CC(C)C)NC(=O)[C@H](CC(C)C)NC(=O)[C@@H]1CCCN1C(=O)[C@@H](NC(=O)[C@H](CO)NC(=O)[C@H](CO)NC(=O)[C@H](CO)NC(=O)[C@H](CO)NC(=O)[C@@H]1CCCN1C(=O)[C@@H](NC(=O)[C@@H](N)CO)C(C)C)[C@@H](C)O)C(=O)N[C@@H](C)C(=O)N[C@@H](CC(C)C)C(=O)N1CCC[C@H]1C(=O)N[C@@H](C)C(=O)N1CCC[C@H]1C(=O)O	.	3%	.	.	.
O=C(/C=C/c1ccccc1)CCN1CCCCC1	20µM*	.	?	11µM*	?
O=C(COc1ccccc1)OCc1cc(=O)n2nc(C3CC3)sc2n1	12%	?	i	19%	7%
CC(C)=CCc1c2c(c3occ(-c4ccc(O)c(O)c4)c(=O)c3c1O)C=CC(C)(C)O2	8.9µM*	.	?	10µM*	22µM*
[O-]/C(=C(\C(=S)NCCN1CCOCC1)[n+]1ccccc1)c1ccc(Cl)s1	-5%	-15%	i	?	2%
CC(C)(CCCCCCCCCCC(C)(C)CC(=O)O)CC(=O)O	.	-1%	.	.	.
COc1ccc(CC(N)c2csc(NC(=O)Nc3ccccc3Cc3ccccc3)n2)cc1 (stereo not given)	22µM*	.	?	?	?
Cc1nc(N2CCCC2)c2c(C(=O)Nc3cccc(Cl)c3C)c(C)oc2n1	-19%	5%	.	-16%	.
COc1cc(OC)c2c(-c3ccccc3)cc(=O)oc2c1C(CCN1CCCC(C)C1)c1ccc(N(C)C)cc1 (stereo not given)	-60%	?	20µM*	?	?
Cc1cccc(C2=NN(c3ccccc3)[C@H](CO)[C@H]2c2ccc(Cl)cc2)c1	-110%	541%[110 µM]	.	?	?
Oc1ccc(Nc2nc(N3CCCC3)c3ccccc3n2)cc1	11µM*	?	?	?	?
